# Results published in PubChem BioAssay (NCATS).
# Results filed as inconclusive are left out. The source made the active and inactive calls. Calls come from the whole dose curve; as a rule, active = well fitted inhibition curve with a large enough effect; inconclusive = small, poorly fitted or top-dose-only effect; inactive = flat fitted curve, though single readings scatter.
# Test system: HEK293T
# Experiment: qHTS assay to identify novel small-molecules to repurpose for Merkel cell carcinoma treatment (AID 1296009); note: nearly all actives have a fitted effect of over 60% in size
# Conditions: MCC and control cell lines, CellTiter-Glo viability, 72 h; at 44.8 µM (top of the series) unless noted
# How it was run: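 Cell viability, measured as CellTiter-Glo luminescence, was normalized between DMSO and no-cell wells. The cells had been exposed to 8- or 11-point compound dilutions for 72 hr at 37 degree celsius.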
row,SMILES,outcome
1,COC(=O)c1cccnc1,inactive
2,O=C1C(c2[nH]c3ccccc3c2O)=Nc2ccccc21,inactive
3,Nc1ncnc2c1ncn2[C@@H]1O[C@H](COP(=O)(O)O)[C@@H](O)[C@H]1O,inactive
